{"source": "PubChem BioAssay (Tox21)", "note": "Inconclusive results are not listed. Unmarked numbers belong to inactive results. Calls of active or inactive are those of the source. The call rests on the fitted dose curve; in most records, active means well fitted cell-killing curve with a large enough effect in the repeat runs; inconclusive means weak or mixed curves, or effect the other way; inactive means flat fitted curve, though single readings scatter.", "data": [{"test": "qHTS RealTime-Glo MT Cell Viability Assay in HEK293 cells - 40 hour (AID 1224874); further: nearly all actives have a fitted effect of over 50% in size; further: potency means the concentration at half of the fitted maximal effect; on max response: on the % scale 0 is the no-effect control and ±100 the full control effect", "conditions": "RealTime-Glo luminescence; max response: stronger effect = lower value", "source_text": "U.S. Tox21 Program National Center for Advancing Translational Sciences [NCATS] NIH Chemical Genomics Center [NCGC] U.S. Environmental Protection Agency [EPA] National Institutes of Environmental Health Sciences [NIEHS] National Toxicology Program [NTP] U.S. Food and Drug Administration [FDA] Tox21 Assay Overview: Measure of cell viability is critical in the cell-base assay. Analysis of cell viability is necessary for the characterization of cell responses to cytotoxic drugs and environmental stress. A RealTime-Glo MT Cell Viability Assay to monitor cell viability in real time of continues cell culture during 40 hours of compound treatment was used to screen Tox21 10K library compounds in Hek293 cells. The RealTime-Glo MT Cell Viability Assay is a nonlytic, homogeneous, bioluminescent method to measure cell viability in real time using a simple, plate-based method. The assay involves adding NanoLuc luciferase and a cell-permeant prosubstrate to cells in culture. Viable cells reduce the proprietary prosubstrate to generate a substrate for NanoLuc luciferase. This substrate diffuses from cells into the surrounding culture medium, where it is rapidly used by the NanoLuc Enzyme to produce a luminescent signal. The signal correlates with the number of viable cells, making the assay well suited for cytotoxicity studies.\nTox21 Assay Protocol Summary: The mixture of Hek293 cell suspension and reagents were dispensed at 600cells/6 ul/well in 1536-well tissue culture treated black solid bottom plates using a Multidrop dispenser. After the assay plates were incubated at a 37 C/5% CO2 incubator for 5 hours, 23 nL of compounds dissolved in DMSO, positive and negative controls was transferred to the assay plate by a pintool work station. The plates were incubated at 37 C for 40 hours. The luminescence intensity were measured at 0h, 8h, 16h, 24h, 32h and 40h time points using ViewLux plate reader during compound treatment.", "units": {"max response": "%"}, "values": [{"molecule": "NC(Cc1ccc(F)cc1)C(=O)O", "note": "(stereo not given)", "max response": 2.65}, {"molecule": "CCCCCCC", "max response": -15.1}, {"molecule": "CO[C@@]1(NC(=O)CSCC#N)C(=O)N2C(C(=O)O)=C(CSc3nnnn3C)CS[C@@H]21", "max response": 7.28}, {"molecule": "O=C(O)C(=O)Cc1c[nH]c2ccccc12", "max response": 2.14}, {"molecule": "Cc1cc2nc(N)sc2cc1C", "max response": -0.484}, {"molecule": "CCOC(=O)c1cc(=O)c2c(OCC(COc3cccc4oc(C(=O)OCC)cc(=O)c34)OC(=O)[C@@H](N)CCCCN)cccc2o1", "max response": 3.47}, {"molecule": "CC(=O)N[C@@H](CC(C)C)C(=O)O", "max response": -2.78}, {"molecule": "OCCN(CCO)CCN(CCO)CCO", "max response": -1.3}, {"molecule": "CNCCC(Oc1ccccc1OC)c1ccccc1", "note": "(stereo not given)", "max response": -21.1}, {"molecule": "O=C(O)c1cccc(Cl)c1Cl", "max response": -7.63}, {"molecule": "NNS(=O)(=O)c1ccc(Oc2ccc(S(=O)(=O)NN)cc2)cc1", "max response": 0.181}, {"molecule": "CC(=O)Nc1ccc(C)c(Cl)c1", "max response": -13.2}, {"molecule": "CC(C)S", "max response": 0.674}, {"molecule": "CCOC(=O)CS", "max response": -5.88}, {"molecule": "COc1ccc(Nc2ccc(OC)cc2)cc1", "Potency": "28.1 µM (active)"}, {"molecule": "COc1cc(C)ccc1C(C)C", "max response": 3.29}, {"molecule": "CCCCNCCCC", "max response": 1.62}, {"molecule": "CCc1cc2cc(OC)c(OC)cc2c(Cc2ccccc2)n1", "Potency": "16.9 µM (active)"}, {"molecule": "Cc1nc(-c2ccccn2)ncc1C(=O)Nn1cc(C)c2cc(F)ccc21", "Potency": "1.38 µM (active)"}, {"molecule": "CO[Si](C)(C)OC", "max response": -0.595}, {"molecule": "CC1=CC(=O)CC(C)(C)C1=O", "max response": -4.9}, {"molecule": "CCCCCOc1ccc(C2SC(=O)NC2=O)cc1OCC", "note": "(stereo not given)", "max response": -9.78}, {"molecule": "CN1CCN(N)CC1", "max response": 5.85}, {"molecule": "CCCCNc1ccc(C(=O)OCCN(CC)CC)cc1", "max response": -22.9}, {"molecule": "CCCCCCCCc1ccc(S(=O)(=O)O)cc1", "max response": -16.1}, {"molecule": "CC1CN(c2ccccc2)NC1=O", "note": "(stereo not given)", "max response": -13.5}, {"molecule": "O=C(O)[C@@H](O)[C@H](O)[C@H](O)[C@@H](O)C(=O)O", "max response": 0.215}, {"molecule": "C=CC1CO1", "note": "(stereo not given)", "max response": 6.13}, {"molecule": "CN1C(=O)CC(c2ccccc2)C1=O", "note": "(stereo not given)", "max response": 11.9}, {"molecule": "FC(F)(F)C(Cl)(Cl)Cl", "max response": 6.41}, {"molecule": "CN1CCN(c2c(F)cc3c(=O)c(C(=O)O)cn4c3c2SCC4)CC1", "max response": 6.23}, {"molecule": "CC(C)CCCCCCc1ccc(OCCOCCO)cc1", "max response": 2.16}, {"molecule": "CN1CCN(c2c(F)cc3c(=O)c(C(=O)O)cn(CCF)c3c2F)CC1", "max response": 10.4}, {"molecule": "CN(CCCN1c2ccccc2CCc2ccccc21)CC(=O)c1ccc(Cl)cc1", "max response": -24.7}, {"molecule": "C=CCCC=C", "max response": 4.67}, {"molecule": "CC(C)=CCC[C@](C)(O)[C@@H]1CC=C(C)CC1", "max response": -6.23}, {"molecule": "CCN1CC(CCN2CCOCC2)C(c2ccccc2)(c2ccccc2)C1=O", "note": "(stereo not given)", "max response": 20.2}, {"molecule": "CCN(CC)CCNC(=O)COc1ccc(Cl)cc1", "max response": 2.3}, {"molecule": "CC(C)(C)c1cccc(O)c1", "max response": -6.86}, {"molecule": "CCCCNc1cc(C(=O)O)cc(S(N)(=O)=O)c1Oc1ccccc1", "max response": 0.323}]}]}
